Hits are enriched below; roughly 4.5% of the tested compounds scored in any of these assays.
PrPC surface inh – reduces human prion protein on the cell surface. inhibition, % at 13.8 µM. 370,000 tested, 0.43% active. cell surface PrPC, TR-FRET read-out; in the data active = inhibition above about 24%; also: 0% = median of the test wells and 100% = reference compound wells
PfHsp40 yeast – compounds rescuing yeast from Plasmodium falciparum HSP40 toxicity | growth rescue, % at 12.5 µM | 340,000 tested, 0.68% active | S. cerevisiae expressing PfHsp40, growth rescue, ATP luminescence; in the data active = growth rescue above about 28%, passing the limit was not always enough;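 also: yeast W303a lacking pdr1 and pdr3 grown in galactose medium; growth measured after three days at 30 °C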
BJeLR viability – BJeLR cell viability loss. BJeLR (HRASV12) viability, CellTiter-Glo ATP luminescence, 48 h. inhibition, % (concentration not given with the values). 300,000 tested, 0.17% active. AID 1554; in the data active = inhibition above about 50%
GDH-TPI counter – inhibits GDH-TPI coupling enzymes, artifact for Mtb FBA screen; GDH-TPI coupled enzyme counterscreen, NADH absorbance; AID 588335; inhibition, % at 4.8 µM; 360,000 tested, 1.2% active; in the data active = inhibition above about 30%;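 also: 0% = DMSO wells and 100% = wells lacking the enzyme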
Mtb FBA inh – inhibitors of M. tuberculosis fructose-bisphosphate aldolase; P9WQA3; purified M. tuberculosis FBA, fluorescence read-out; 360,000 tested, 2.3% active; inhibition, % at 1 µM; in the data active = inhibition above about 27%;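 also: 0% = vehicle and 100% = reference inhibitor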
Target sequence (P9WQA3 whole entry, looked up): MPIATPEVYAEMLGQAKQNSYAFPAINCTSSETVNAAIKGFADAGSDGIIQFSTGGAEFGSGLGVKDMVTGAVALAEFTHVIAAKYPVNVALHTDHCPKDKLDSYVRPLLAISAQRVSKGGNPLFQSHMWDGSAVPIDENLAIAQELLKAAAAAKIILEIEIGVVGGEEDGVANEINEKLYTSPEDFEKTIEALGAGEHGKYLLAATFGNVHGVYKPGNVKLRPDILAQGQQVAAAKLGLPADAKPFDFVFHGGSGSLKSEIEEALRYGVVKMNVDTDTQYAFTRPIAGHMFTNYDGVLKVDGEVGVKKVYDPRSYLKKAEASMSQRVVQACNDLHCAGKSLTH
PrP UTR inh – inhibition of PrP 5' UTR reporter expression | 340,000 tested, 0.35% active | cell-based PrP 5' UTR mRNA reporter, plate reader | inhibition, % (test concentration not listed); in the data active = inhibition above about 52%; also: 0 = median of the neutral control wells
Active calls of the source: *; . = not tested or not shown; + = active, no number.

SMILES	PrPC surface inh	PfHsp40 yeast	BJeLR viability	GDH-TPI counter	Mtb FBA inh	PrP UTR inh
CC(=O)Nc1ccc(C(CCCc2ccccc2)C2=CCCCC2)cc1 (centres undefined)	8	.	.	.	.	.
O=C(OC12CCCN(C1)/C(=C/c1cccc(Cl)c1)C2)c1ccc(Cl)cc1 (centres undefined)	3	.	.	.	.	.
COc1cc2c(cc1OC)C(C)=NCC2	-7	-1	-2	0	+	-19
COc1ccc2cc(C3=CCCCC3)ncc2c1	-5	0	.	8	27*	-36
CCc1cc(=O)oc2c3c(cc(OCC(=O)NCCCCCC(=O)O)c12)OC(C)(C)CC3	-1	-1	13	25	+	-21
N#Cc1c(SCC(=O)Nc2ccc(C(F)(F)F)cc2)sc2c(O)cc(=O)[nH]c12	-6	5	-10	16	-1	-32
C=C1C(=O)O[C@H]2C[C@H]1[C@@H](OC(C)=O)C/C(C)=C/CC/C(C)=C\CC[C@]2(C)O	38*	-2	.	-14	0	4
O=C(N/N=C/C(Cl)=C/c1ccc([N+](=O)[O-])cc1)C(=O)Nc1cccc(C(=O)O)c1	-8	1	12	37*	-2	-12
O=c1/c(=C\c2ccc(F)cc2)sc2n1CCCN=2	9	0	3	33*	0	-77
COc1cc(C(=O)NN=Cc2ccc(N(CCCl)CCCl)cc2)cc(OC)c1OC	5	0	.	61*	9	-12
OCCCN=c1cc(-c2ccccc2)oc2ccc(Cl)cc12	-34	-1	15	49*	0	-43
COc1ccc(-c2ccc3n2Cc2cnnn2-c2ccccc2-3)cc1	-10	137*	.	11	10	-34
Cc1ccc(C)c(NCCC#N)c1	6	-2	-7	3	-1	-11
O=C(O)CN1CCNCCN(CC(=O)O)CCNCC1	2	107*	.	3	2	-15
CCOC(=O)c1[nH]c2cc3c(cc2c1NC(=O)CN1CCCCC1C)OCO3 (centres undefined)	.	.	1	.	.	.
Cc1cccc(Oc2coc3cc(OC(=O)c4cc5ccccc5oc4=O)ccc3c2=O)c1	-5	0	6	10	16	-35
CCOC(=O)c1sc(=S)n(-c2cc(OC)ccc2OC)c1N	-3	200*	2	11	-4	-26
CCOC(=O)c1cc2c(=O)n3ccccc3nc2n(Cc2ccco2)c1=NC(=O)c1ccccc1OC	-16	0	-5	24	+	-9
Cc1ccccc1N1CCN(S(=O)(=O)c2ccc3c(c2)oc(=O)n3C)CC1	5	.	.	.	.	.
O=S(=O)(N/N=C\c1ccccc1O)c1ccc(Cl)cc1	-3	-1	1	7	0	-15
O=C(/C=C/c1ccc(F)cc1)NNC(=O)CCN1CCN(Cc2ccccc2)CC1	-12	-1	55*	5	1	-7
COc1ccc(NC(=O)CN2CCN(CC(=O)Nc3ccc(F)cc3)CC2)c(OC)c1	-5	1	0	7	0	-15
Cc1cc(C)c(C#N)c(N2CCSCC2)n1	4	2	-2	6	11	-5
O=C(OCc1cn(Cc2cc(F)cc(F)c2)nn1)N1CCOCC1	0	.	.	.	.	.
CC(C)NC(=O)c1cc2nc(-c3ccco3)cc(C(F)(F)F)n2n1	-15	-1	-8	29	19	-23
SMILES	PrPC surface inh	PfHsp40 yeast	BJeLR viability	GDH-TPI counter	Mtb FBA inh	PrP UTR inh
C=C(C)C1Cc2nc(N)nc(C)c2C1 (centres undefined)	-1	-1	9	2	0	8
CCCCN(C)C(=O)c1nc2ccccn2c1CN1CCSCC1	4	1	-2	9	1	-2
COC(=O)CN1CCN(C(=O)c2nocc2C)CC1	0	.	.	.	.	.
N=C(N)c1ccc(OCCCCCOc2ccc(C(=N)N)cc2)cc1	0	112*	-3	2	3	0
OCCC1CN(Cc2ccc3nsnc3c2)CCN1CCc1ccccc1 (centres undefined)	-24	0	.	8	1	-6
CCCn1c(/C=C/c2ccccc2)nc2ccccc21	-6	1	0	38*	53*	-67
CCNC(=S)N/N=C/c1ccc(OCc2ccc(C(=O)OC)cc2)cc1	8	1	11	33*	2	2
Cc1c(Cl)cccc1-c1ccc(/C=N/n2cnnc2)o1	-4	-1	2	33*	2	-2
O=C(O)c1ccc(C=NNC(=O)c2ccccc2NS(=O)(=O)c2cccs2)cc1	-2	-2	.	18	-1	-11
O=C(N/N=C1\CCCc2c1[nH]c1ccc(Cl)cc21)c1ccncc1	2	4	5	41*	-3	-11
COc1ccc(-c2cc3ccc(OC(C)C(=O)O)cc3oc2=O)cc1 (centres undefined)	-29	0	3	16	+	8
NS(=O)(=O)c1ccc(CCNC(=O)c2cc3ccccc3oc2=O)cc1	1	0	-6	14	9	-31
Nc1ccc2nc(-c3ccccc3)sc2c1	8	0	2	26	+	49
O=C(NCCCN1CCCC1=O)c1cc(-c2ccc3c(c2)OCO3)nc2ccccc12	-2	0	-4	34*	6	-13
O=c1c2ccccc2nc(N/N=C/c2ccc(O)cc2)n1O	-11	1	3	32*	5	-6
O=C(CO/N=C/c1ccccc1O)N1CCc2ccccc21	-7	0	-6	-4	-2	-12
Cc1ccc(-n2c(O)c(C=Nc3ccccc3N)c(=O)[nH]c2=O)cc1C	4	40*	-3	21	-1	-12
Oc1ccc(/C=N/Nc2ncnc3nc[nH]c23)cc1	2	0	15	74*	-1	.
Cc1c(/C=N/Nc2ccc(C(=O)O)cc2)c2ccccc2n1C	-3	1	3	41*	4	-32
CCCC1=[N+](CC(=O)c2ccccc2)CCn2c(C)ccc21	-6	-1	4	35*	-4	-11
CNC(=O)CC1C(=O)N(Cc2ccccc2)C(=S)N1NC(=O)c1cccc(F)c1 (centres undefined)	5	-1	-2	9	0	-9
CS(=O)(=O)N(CC(=O)N/N=C/c1cc([N+](=O)[O-])ccc1Cl)c1ccccc1	-7	1	10	-1	0	-13
COc1cc(C=Nn2c(-c3n[nH]c4c3CCC4)n[nH]c2=S)ccc1OCc1ccccc1	-4	.	.	.	.	.
O=C(NCc1ccccc1)C(c1ccc(-c2ccccc2)cc1)N1CCN(C(=O)C2CCCO2)CC1 (centres undefined)	0	.	.	.	.	.
Cc1ccc(NC(=O)c2sc3nc(N4CCOCC4)c4c(c3c2N)CC(C)(C)OC4)cc1	5	-2	24	9	3	-20
O=c1c2ccccc2[nH]c2ccc(F)cc12	-9	0	5	5	156*	-51
